According to PubChem BioAssay (EPA / NIEHS):
“And” between values parts separate entries of the source, which are not always exact repeats. Identical values can stand only once. The source made the active and inactive calls. The calls were made as follows: active = hit-call score of the fitted dose curve at least 0.9, where 1 is the maximum; inactive = score below 0.9.

read-out: Phosphatase and tensin (PTEN), PTEN (gene 5728); experiment: LTEA_HepaRG_PTEN: Life Technologies and Expression Analysis (LTEA) Assay for Phosphatase and tensin (PTEN) using HepaRG (AID 2283523); conditions: mRNA level, 48 h; actives raise or lower the signal
Method: LTEA_HepaRG is a cell based, multiplexed-readout assay that uses HepaRG, a human liver cell line, with measurements taken at 48 hours after chemical dosing on a 96-well plate.LTEA_HepaRG_PTEN is one of 102 assay component(s) measured in the LTEA HepaRG cell culture assay. It is a marker of Cell proliferation, survival, death.Data from the assay component LTEA_HepaRG_PTEN was analyzed into 1 endpoint. This assay endpoint, LTEA_HepaRG_PTEN, was analyzed with bidirectional fitting relative to DMSO as the negative control and baseline of activity. Using a type of inducible reporter, measures of mRNA induction for gain or loss-of-signal activity can be used to understand regulation of transcription factor activity. To generalize the intended target to other relatable targets, this assay endpoint is annotated to the phosphatase intended target family, where the subfamily is dual-specific phosphatase.
A total of 1060 chemcials from the ToxCast library were tested in eight-point concentration-response experiments. Cell culture and cytotoxicity assays were conducted at Thermo Fisher Scientific's Custom Services facility (Madison, WI). A single lot of human HepaRG cells (Thermo Fisher Scientific, Frederick, MD) was used for the cell culture experiments. 96-well format collagen type I coated plates of human HepaRG cells were prepared using established methods. Briefly, cryopreserved HepaRG cells were thawed, plated at a density of approximately 100,000 cells/well in HepaRG Thaw, Plate, and General Purpose media (HPRG770, Thermo Fisher Scientific), and incubated for 48 hours. 0.5% DMSO was selected as vehicle control to balance the requisite need of DMSO in HepaRG cultures to maintain differentiation (for example, baseline metabolism, proportions of hepatocytes vs. cholangiocytes), while enabling further hepatic receptor pathway activation (for example, PXR and CAR) in response to chemical exposure. 48 hours after plating, the culture medium was replaced with HepaRG Serum-Free Incudtion Media. Cells were exposed to each test chemical in duplicate and maintained in CO2 incubators for another 48 hours. Chemical plates were thawed to room temperature and 200x concentrations of treatment groups were prepared. 8-point conentration-reponse curves were made with the highest exposure at 100 uM, followed by half-log dilutions, all in 0.5% DMSO. Each test plate contained variouse controls, induction positive controls (1mM phenobarbital), cytotoxicity positive controls ([…] aflatoxin B1), vehicle controls (0.5% DMSO), and total lysis controls (0.5% DMSO). Cell morphology images were taken using an Essen IncuCyte FLR automated microscope, with six 96-well plates imaged in about 24 minutes. Images were captured and exported and JPEG files. Spent culture media was transfered to black-well plates for the LDH assay, and remaining media was sorted at -80 C for later use. Cells were treated with RLT buffer and frozen until shipped for gene expression analysis. Total RNA was isolated from the cell suspension in 75 uL of Buffer RLT (Qiagen, Germantown, MD 20874) by Quintiles/Expression Analysis (Durham, NC) using a custom isolation procedure. Total RNA from each plate well was transferred to a preamplification plate. Fluidigm's 96.96 Dynamic ArrayTM (Fluidigm, Amsterdam, the Netherlands) technology was used for gene expression analyses by quantitative reverse transcription polymerase chain reaction (qRT-PCR, performed by Quintiles/Expression Analysis, Durham, NC)89. Standard TaqManTM Assays (Applied Biosystems/ThermoFisher Scientific, Foster City, CA) were used to assess the expression of 93 genes selected based on their selectivity and sensitivity to important hepatic receptors known to be modulated by environmental chemicals; importance in human hepatocyte functionality; and hepatotoxicity. […]

Compound	outcome	AC50
CC(=O)S[C@@H]1CC2=CC(=O)CC[C@]2(C)[C@H]2CC[C@@]3(C)[C@@H](CC[C@@]34CCC(=O)O4)[C@H]12	inactive	
O=C(O)c1ccccc1	inactive	
COc1c(Cl)ccc(Cl)c1C(=O)O	inactive	
CN(C)C(=O)Nc1ccc(Cl)c(Cl)c1	inactive	
CC(=O)[C@H]1CC[C@H]2[C@@H]3CCC4=CC(=O)CC[C@]4(C)[C@H]3CC[C@]12C		87.5 µM (active)
S=C(S)NCCNC(=S)S.[Mn+2].[S-]C([S-])=NCCN=C([S-])[S-].[Zn+2]		1.75 µM (active) and 2.98 µM (active) and 2.22 µM (active)
O=C(c1ccccc1)C1CCCCC1	inactive	
CC(C)(c1ccc(O)cc1)c1ccc(O)cc1	inactive	
CCOC(=O)c1ccc(O)cc1	inactive	
CC(C)CCCCCCc1ccc(O)cc1	inactive	
CCCCCOC(=O)COc1cc(N2C(=O)C3=C(CCCC3)C2=O)c(F)cc1Cl	inactive	
CCOC(=O)C(C)Oc1ccc(Oc2cnc3cc(Cl)ccc3n2)cc1 (stereo not given)	inactive	
COC(=O)CSc1cc(N=c2sc(=O)n3n2CCCC3)c(F)cc1Cl	inactive	
COCCO	inactive	
N[C@@H](Cc1cc(I)c(Oc2ccc(O)c(I)c2)c(I)c1)C(=O)O	inactive	
CCOC(=O)COc1cc(-n2ncc(C(F)(F)F)c(C)c2=O)c(F)cc1Cl	inactive	
COC(=O)c1ccc(I)cc1S(=O)(=O)NC(=O)Nc1nc(C)nc(OC)n1	inactive	
CC1(C)C(C=C(Cl)Cl)C1C(=O)OCc1cccc(Oc2ccccc2)c1 (stereo not given)	inactive	
C#C[C@]1(O)CC[C@H]2[C@@H]3CCC4=CC(=O)CC[C@@H]4[C@H]3CC[C@@]21CC	inactive	
O=C(Nc1ccc([N+](=O)[O-])cc1Cl)c1cc(Cl)ccc1O		4.53 µM (active)

Compound	outcome	AC50
CC(C)(C)[C@@H](O)[C@@H](Cc1ccc(Cl)cc1)n1cncn1	inactive	
O=C(O)C1(C(=O)Nc2ccc(Cl)cc2Cl)CC1	inactive	
OB(O)O	inactive	
COC(=O)c1ccccc1C(=O)O	inactive	
C[C@]12CC[C@@H]3c4ccc(O)cc4C[C@@H](CCCCCCCCCS(=O)CCCC(F)(F)C(F)(F)F)[C@H]3[C@@H]1CC[C@@H]2O (stereo not given in full)	inactive	
CCCCCCC(C)OC(=O)COc1nc(F)c(Cl)c(N)c1Cl (stereo not given)	inactive	
CCOC(=O)C(C)Oc1ccc(Oc2nc3ccc(Cl)cc3o2)cc1 (stereo not given)	inactive	
O=C(c1ccc(O)cc1O)c1ccc(O)cc1O	inactive	
CCCOC(=O)c1ccc(C(=O)OCCC)nc1	inactive	
CCCCC(CC)CN1C(=O)C2C3C=CC(C3)C2C1=O (stereo not given)	inactive	
CCNc1nc(N)nc(Cl)n1	inactive	
CCCCOC(=O)C(C)Oc1ccc(Oc2ccc(C(F)(F)F)cn2)cc1 (stereo not given)	inactive	
CCCN(CCC)c1c([N+](=O)[O-])cc(C(F)(F)F)c(N)c1[N+](=O)[O-]	inactive	
C=CCOC(Cn1ccnc1)c1ccc(Cl)cc1Cl (stereo not given)	inactive	
CCCCOC(=O)[C@@H](C)Oc1ccc(Oc2ccc(C(F)(F)F)cn2)cc1	inactive	
CCSC(=O)N(CC(C)C)CC(C)C	inactive	
Oc1ccc(C(c2ccc(O)cc2)C(Cl)(Cl)Cl)cc1		76.9 µM (active)
N#CSCSc1nc2ccccc2s1	inactive	
CCN(CC)C(=O)c1cccc(C)c1	inactive	
CCCOC(=O)NCCCN(C)C	inactive	
